Inconclusive results are not listed. Activity calls are given as the source filed them. The calls were made as follows, unless noted: active = hit-call score of the fitted dose curve at least 0.9, where 1 is the maximum; inconclusive = response in the unintended direction; inactive = score below 0.9.

Chain of THRB (gene 7068) (P10828 whole entry, looked up, the tested form may be a part): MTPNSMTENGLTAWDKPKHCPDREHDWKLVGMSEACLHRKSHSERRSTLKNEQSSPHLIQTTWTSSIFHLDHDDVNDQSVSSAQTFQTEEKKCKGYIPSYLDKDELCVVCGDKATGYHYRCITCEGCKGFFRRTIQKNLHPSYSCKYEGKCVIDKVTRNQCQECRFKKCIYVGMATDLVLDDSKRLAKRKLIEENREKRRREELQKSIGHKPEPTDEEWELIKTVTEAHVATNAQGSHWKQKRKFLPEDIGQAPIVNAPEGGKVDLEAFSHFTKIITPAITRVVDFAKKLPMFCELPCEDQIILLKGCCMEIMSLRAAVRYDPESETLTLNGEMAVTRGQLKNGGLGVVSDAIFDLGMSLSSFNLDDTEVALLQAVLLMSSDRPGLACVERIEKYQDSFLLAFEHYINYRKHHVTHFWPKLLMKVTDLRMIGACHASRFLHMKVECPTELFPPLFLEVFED
Chain of Retinoic acid receptor RXR-alpha (Homo sapiens) (P19793 whole entry, looked up): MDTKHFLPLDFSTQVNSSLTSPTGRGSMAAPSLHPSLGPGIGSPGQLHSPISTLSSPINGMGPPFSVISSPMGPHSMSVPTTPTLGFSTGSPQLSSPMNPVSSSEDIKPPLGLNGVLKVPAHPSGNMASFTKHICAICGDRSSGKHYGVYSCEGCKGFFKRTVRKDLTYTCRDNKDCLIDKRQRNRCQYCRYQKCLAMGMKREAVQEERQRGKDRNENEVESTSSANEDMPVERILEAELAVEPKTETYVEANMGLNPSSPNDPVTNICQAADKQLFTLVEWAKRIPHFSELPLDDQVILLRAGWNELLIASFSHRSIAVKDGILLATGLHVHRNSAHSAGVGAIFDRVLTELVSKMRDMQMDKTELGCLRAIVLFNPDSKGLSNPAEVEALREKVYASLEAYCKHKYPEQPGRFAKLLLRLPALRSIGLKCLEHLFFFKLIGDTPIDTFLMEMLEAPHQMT

The target of the first experiment is THRB (gene 7068) (UniProt P10828). Nature of the experiment: TOX21_TRB_BLA_Agonist_Followup_ratio: Tox21 Thyroid Hormone Receptor beta Agonism Beta-lactamase (BLA) Follow-Up Assay, Ratio (AID 2283954). In short, it runs like this:
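Human TRβ LBD–GAL4 DBD fusion in GeneBLAzer UAS-bla HEK293T cells; 11 concentrations in triplicate, 18 h at 37°C/5% CO2, T3 as agonist control. CCF4-AM substrate 2 h at room temperature; 460:530 nm ratio fitted for gain of signal versus DMSO.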
Turning to `CCC[CH2][Sn]([CH2]CCC)([CH2]CCC)[CH2]CCC`, the result was inactive.

System in another experiment: not listed separately
Description: TOX21_TRB_BLA_Agonist_Followup_viability: Viability Assessment in the Tox21 Thyroid Hormone Receptor beta Agonism Beta-lactamase (BLA) Follow-Up Assay (AID 2283956). The gist of the method: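 TRb-bla HEK293T cells (GAL4-DBD/human TRb LBD) in 2% charcoal-stripped FBS medium were exposed 18 h at 37C to 11 concentrations in triplicate. CellTiter-Glo ATP luminescence was read after 30 min at room temperature, with bidirectional fitting against DMSO.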
Consider `c1csc(-c2ccc(-c3cccs3)s2)c1`, for which the compound was called inactive.

For `CC1(C)COP(Oc2ccccc2)OC1`, the compound was called inactive.

Take `O=C(Cl)OCCOCCOC(=O)Cl`: the compound was classed as inactive.

As for `CN(C)c1ccc(N=O)cc1`, the compound was classed as inactive.

On to `C=CC(=O)[O][Sn]([CH2]CCC)([CH2]CCC)[CH2]CCC`, for which the compound was called inactive.

With `CCC[CH2][Sn]([CH2]CCC)([CH2]CCC)[CH2]CCC`, the compound was classed as inactive.

The target in the next experiment is THRB (gene 7068) (UniProt P10828). Nature of the experiment: TOX21_TRB_COA_Agonist_Followup_ratio: Tox21 Thyroid Hormone Receptor beta Agonism through Coactivator Recruitment Follow-Up Assay, Ratio (AID 2283963; active = hit-call score of the fitted dose curve at least 0.9, where 1 is the maximum; inactive = score below 0.9). The text has this:
TOX21_TRb_COA_Agonist_Followup is a secondary assay for specificity for the TOX21_TR_GH3_LUC_Agonist assay. The LanthaScreen TR-FRET TR coactivator assay kits were used to determine TR activity in a cell-free functional assay. A time-resolved fluorescence resonance energy transfer (TR-FRET) signal was indicative of coactivator (SRC-2) recruitment.TOX21_TRB_COA_Agonist_Followup_ratio is assay component calculated in the TOX21_TRB_COA_Agonist_Followup assay. The TR-FRET ratio of acceptor emission (ch2) to donor emission (ch1) is indicative of the resonance energy transfer to the fluorescein tag on the coactivator peptide following recruitment to the receptor.Data from the assay component […] was analyzed into 1 assay endpoint. This assay endpoint, […], was analyzed in the positive analysis fitting direction relative to DMSO as the negative control and baseline of activity. Using a type of inducible reporter, gain-of-signal activity can be used to understand changes in the reporter gene as they relate to the gene THRB. Furthermore, this assay endpoint can be referred to as a primary readout, because this assay has produced multiple assay endpoints and this ratio serves a reporter gene function to understand target activity. To generalize the intended target to other relatable targets, this assay endpoint is annotated to the nuclear receptor intended target family, where the subfamily is non-steroidal.
Cell Media Required: Growth (90% DMEM/F-12, 10% Fetal Bovine Calf Serum, 100U/ml Penicillin, 100 ug/ml Streptomycin), Assay (10ng/mL sodium selenite, 10 ug/mL humanapo-transferrin, 10 uM ethanolamine, 10 ug/mL insulin, 500 ug/mL bovine serum albumin (BSA))Assay Protocol: 4 uL mixture of the receptor LBDs expressed as glutathione S-transferase (GST) fusion proteins (2.5 nM for TRa and 5.0 nM for TRb) and BSA (0.10%; Sigma-Aldrich) were incubated with 23 nL of control or test compound. A time-resolved fluorescence resonance energy transfer(TR-FRET) signal was indicative of coactivator recruitment using a 2 uL mixture of fluoresce in-labeled SRC-2 peptide (200 nM) and terbium-labeled anti-GST antibody (2nM), which transferred resonance energy to the fluorescein tag on the coactivator peptide following recruitment to the receptor. Fluorescence emission ratios (520:495 nm) were collected by an Envision plate reader (excitation at 340 nm and emissions at 495 and 520 nm), and the measured values were normalized to 0% activity using DMSO-only wells and 100 activity using T3 control wells.
In the case of `c1csc(-c2ccc(-c3cccs3)s2)c1`, the result was inactive.

As to `CC1(C)COP(Oc2ccccc2)OC1`, the result was inactive.

With `O=C(Cl)OCCOCCOC(=O)Cl`, the result was inactive.

Take `CN(C)c1ccc(N=O)cc1`: the result was inactive.

For the compound `C=CC(=O)[O][Sn]([CH2]CCC)([CH2]CCC)[CH2]CCC`, the result was inactive.

For `CCC[CH2][Sn]([CH2]CCC)([CH2]CCC)[CH2]CCC`, the outcome was inactive.

For the next experiment, the target named is Retinoic acid receptor RXR-alpha (Homo sapiens) (UniProt P19793). Description: TOX21_TR_RXR_BLA_Agonist_Followup_ratio: Tox21 Thyroid Hormone Receptor beta Retinoid X Receptor alpha (RXRa) Agonism Beta-lactamase (BLA) Follow-Up Assay, Ratio (AID 2283968). In short, it runs like this:
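HEK293T RXRa-bla, qHTS; cpd 11-pt conc. in triplicate, 16 h 37C/5% CO2; CCF4-AM 2 h RT; ratio 460:530 nm; agonist direction vs DMSO; 9-cis retinoic acid as positive control.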
Turning to `CC1(C)COP(Oc2ccccc2)OC1`, the result was inactive.

As to `O=C(Cl)OCCOCCOC(=O)Cl`, the result was inactive.

`C=CC(=O)[O][Sn]([CH2]CCC)([CH2]CCC)[CH2]CCC`: the AC50 is 0.137 µM (active).

In the case of `CCC[CH2][Sn]([CH2]CCC)([CH2]CCC)[CH2]CCC`, the AC50 was 5.08 µM (active).

System in the next experiment: not listed separately
Description: TOX21_TR_RXR_BLA_Agonist_Followup_viability: Viability Assessment in the Tox21 Thyroid Hormone Receptor beta Retinoid X Receptor alpha (RXRa) Agonism Beta-lactamase (BLA) Follow-Up Assay (AID 2283970). In short, it runs like this:
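Cells: HEK293T RXRa-UAS-bla, 2,500/well; medium phenol red-free DMEM + 2% charcoal-stripped FBS; 16h, 37C/5% CO2; qHTS concentration series. Read: CellTiter-Glo luminescence (ATP); bidirectional fit, DMSO = baseline.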
As for `c1csc(-c2ccc(-c3cccs3)s2)c1`, the call was inactive.

For `CC1(C)COP(Oc2ccccc2)OC1`, the compound was called inactive.

With `CN(C)c1ccc(N=O)cc1`, the AC50 is 49.6 µM (active).

As for `C=CC(=O)[O][Sn]([CH2]CCC)([CH2]CCC)[CH2]CCC`, the AC50 is 9.68 µM (active).

For the compound `CCC[CH2][Sn]([CH2]CCC)([CH2]CCC)[CH2]CCC`, the compound was classed as inactive.

The test system of another experiment is DIO1 (gene 1733). Nature of the experiment: CCTE_GLTED_hDIO1: CCTE's human Deiodinase 1 (DIO1) Inhibition Assay, Great Lakes Toxicology and Ecology Division (GLTED) Lab (AID 2283987).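 Also: isolated human DIO1 enzyme in a cell-free setup rather than cells; enzyme activity read as free iodide liberated from substrate via Sandell-Kolthoff colorimetry.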 As for the experimental part:
CCTE_GLTED_hDIO1 is a cell-free, single-readout assay designed to test the inhibitory activity of chemicals toward human iodothyronine Deiodinase type 1 (DIO1) enzyme. Enzyme is incubated in presence of test chemical for 3 hours during which uninhibited enzyme liberates free iodide from substrate. Free iodide is measured in a second step using the Sandell-Kolthoff method.CCTE_GLTED_hDIO1 is the assay component measured from the CCTE_GLTED_hDIO1 assay. It is designed to make measurements of enzyme activity, a form of enzyme reporter, as detected with absorbance signals by spectrophotometry.Data from the assay component CCTE_GLTED_hDIO1 was analyzed into 1 assay endpoint. This assay endpoint, CCTE_GLTED_hDIO1, was analyzed in the positive analysis fitting direction relative to DMSO as the negative control and baseline of activity. Using a type of enzyme reporter, loss-of-signal activity can be used to understand changes in the enzymatic activity as they relate to the gene DIO1. Furthermore, this assay endpoint can be referred to as a primary readout, because the performed assay has only produced 1 assay endpoint. To generalize the intended target to other relatable targets, this assay endpoint is annotated to the 'deiodinase' intended target family, where the subfamily is 'deiodinase Type 1'.
[…] assay, developed at Great Lakes Toxicology and Ecology Division (GLTED) within the EPA's Center for Computational Toxicology and Exposure (CCTE), is designed to test the chemicals' ability to inhibit DIO1. Assay is based on iodide release measured by the Sandell-Kolthoff method and is run in 96-well plate format with assay plates run in triplicate (n=3). The method used for the deiodinase assay was largely based on Renko et al. (2012, 2015). These works describe the utilization of the SK reaction to measure deiodinase-liberated iodide in a 96-well-plate format. The SK reaction is based on the reduction of the yellow-colored cerium IV to the non-colored cerium III by arsenic, with the rate of this reaction increased in the presence of iodide in a concentration-dependent manner (Sandell and Kolthoff, 1937). Iodinated test chemicals can interfere as competitive inhibitors, or if the stock chemical has contaminating free-iodide present. Other chemicals, e.g.: nitrite, iron, and thiocyanate can interfere with the Sandell-Kolthoff reaction (see Sandell and Kolthoff, 1937).
For the compound `CC(C)N(C(=O)CCl)c1ccccc1`, the AC50 was 43.5 µM (active).

For the compound `O=C1c2ccccc2C(=O)C1C(=O)C(c1ccccc1)c1ccc(Cl)cc1` (stereo not drawn), the AC50 was 19.8 µM (active).

For `O=[N+]([O-])c1ccc(Cl)c([N+](=O)[O-])c1`, the AC50 was 92.7 µM (active).

Consider `CCCCCCCCCCCCc1cccc(S(=O)(=O)O)c1`, for which the AC50 is 129 µM (active).

Regarding `O=S1(=O)OC(c2cc(Br)c(O)c(Br)c2)(c2cc(Br)c(O)c(Br)c2)c2ccccc21`, the AC50 was 58.8 µM (active).

In the case of `O=C(CCl)Nc1ccccc1`, the AC50 is 21.1 µM (active).

The values above are taken from PubChem BioAssay (EPA / NIEHS).
